According to PubChem BioAssay (NCI):
“And” between values parts separate entries of the source, which are not always exact repeats. Identical values can stand only once. About 83,000 compounds went through this panel and 20% of them were active in at least one assay; those are over-represented in the sample as a whole.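 The test compound was applied at a single concentration to cells in 96-well plates for 48 hours, and percent growth was recorded.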 The source made the active and inactive calls. How the source made its calls: active means growth percent below 10; inactive means the rest.

test system: MDA-MB-468 breast; assay: NCI-60 one-dose screen, 48 h (100 = growth as untreated, 0 = no growth, -100 = all killed); conditions: 10 µM unless noted

SMILES | growth
CC(=O)O[C@H]1CC[C@@]2(C)C(=CC[C@H]3[C@@H]4C[C@@H](N5CC5)[C@H](C(C)=O)[C@@]4(C)CC[C@@H]32)C1 | 79% (inactive)
COc1ccc(/C=C\c2cc(OC)c(OC)c(OC)c2)cc1OCC(=O)Nc1nc2ccc(OC(F)(F)F)cc2s1 | -22.1% (active)
CNC(=O)Oc1cccc(N(C)C)c1 | 92.7% (inactive)
O=C1OCCC1Br (stereo not drawn) | 106% (inactive)
COc1cc(/C=C\c2cc(OC)c(OC)c(OC)c2)cc(N/C=C\C(=O)c2ccc(OC(F)(F)F)cc2)c1OC | 27.2% (inactive)
C[CH2][Pb]([CH2]C)([CH2]C)[O]C(=O)COc1ccccc1 | 9.74% (active)
COc1ccc(C(=O)c2cc(OC)c(OC)c(OC)c2)cc1OC(C)=O | 43.1% (inactive)
Cc1cc(C)nc(C)c1.[Cl][Hg][Cl] | 113% (inactive)
CC[C@]12C=CCN3CC[C@@]4(c5ccc(OC)cc5N(C)[C@H]4[C@@](O)(C(=O)OC)[C@@H]1OC(=O)CCCN1CCN(CCCC(=O)O[C@@H]4[C@]5(CC)C=CCN6CC[C@@]7(c8ccc(OC)cc8N(C)[C@H]7[C@@]4(O)C(=O)OC)[C@@H]65)CC1)[C@@H]32 | -88.4% (active)
COC1=CC(=O)O[C@@H](/C=C/c2ccc3c(c2)OCO3)C1 | 103% (inactive)
O=C(O)CCCc1ccc(N(CCCl)CCCl)cc1 | 77.7% (inactive)
C[C@]12CC[C@H]3[C@@H](CC[C@]4(O)C[C@@H](O[C@@H]5O[C@H](CO)[C@@H](O[C@@H]6OC[C@@H](O)[C@H](O)[C@H]6O)[C@H](O)[C@H]5O)CC[C@]34C=O)[C@@]1(O)CC[C@@H]2C1=CC(=O)OC1 | 38.7% (inactive)
COc1ccc(/C=C\c2cc(OC)c(OC)c(OC)c2)cc1OCC(=O)Nc1nc2ccc(C(F)(F)F)cc2s1 | 1.38% (active)
O=C(c1cccs1)C1NO[N+]([O-])=C1c1cccs1 (stereo not drawn) | -47.7% (active)
C/C=C/CC(C)C(O)[C@H](NC(=O)[C@@H]1CCCN1C(=O)C(C)(C)NC(=O)CCCCCCCCC)C(=O)NC(C)(C)C(=O)N[C@@H](CCC(N)=O)C(=O)N[C@H](CCC(N)=O)C(=O)NC(C)(C)C(=O)NC(C)(C)C(=O)N[C@@H](CCC(N)=O)C(=O)N[C@H](CC(C)C)C(=O)N[C@H](CO)CC(C)C (stereo partly drawn) | -75.9% (active) and -84.9% (active)
O=C(CC1(O)C(=O)Nc2ccc(Br)cc21)c1ccc(C(=O)NCC2CCC3(CC2)OOC2(CCCCC2)OO3)cc1 (stereo not drawn) | 48.7% (inactive)
C/C(CC(C)(C)N1CC1)=N\NC(=O)Nc1cccc2ccccc12 | -2.46% (active)
c1ccc(CCN2CCCCC2Cc2ccccc2)cc1 (stereo not drawn) | 103% (inactive)
Clc1ccc(CO/N=C(\Cn2ccnc2)c2ccc(Cl)cc2Cl)c(Cl)c1 | -24.5% (active)

SMILES | growth
COc1ccc2c(ccc3oc([N+](=O)[O-])cc32)c1 | -57.8% (active)
O=C(NCCCN1CC1)Nc1cccc2ccccc12 | 103% (inactive) and 90.7% (inactive)
C[CH2][Sn]([Cl])([Cl])[CH2]C.Oc1ccccc1C=NCCN=Cc1ccccc1O | 103% (inactive)
O=C(c1cccc(O)c1O)c1cn(Cc2ccc(F)cc2)c2cccc(O)c12 | 27% (inactive)
C/C(=C\c1ccc(Cl)c(Cl)c1)[N+](=O)[O-] | -77.9% (active) and 93.8% (inactive)
COc1c(O)c2c3c(c1OC)-c1ccccc1CC3N(C)CC2 (stereo not drawn) | 120% (inactive)
O=[N+]([O-])c1ccc(P(=O)(O)O)cc1 | 102% (inactive)
O=[N+]([O-])c1cccc([As]=[As]c2cccc([N+](=O)[O-])c2)c1 (stereo not drawn) | -78.5% (active)
NC1CC2CCCCC2CC1(O)c1ccccc1 (stereo not drawn) | 98.2% (inactive)
Fc1ccc2c(c1)c(-c1nc(-c3c[nH]c4ncccc34)cs1)cn2CCN1CCOCC1 | 43.8% (inactive)
O=C1OCC2=C1C(c1ccccc1)c1cc3c(cc1N2)OCO3 (stereo not drawn) | -9.05% (active)
Cc1cc2c(cc1-c1ccnc(/C=C/C(=O)O)c1)C(C)(C)CCC2(C)C | 97.1% (inactive)
C/C(=C\C(=O)O[C@H]1[C@@H]2[C@H](C)CC[C@H]2[C@]2(C)O[C@@]1(C1CCCCC1)C[C@H]2OC(=O)CO)c1ccccc1 | 28% (inactive)
O=C(O)C1(Br)CC12c1ccccc1-c1ccccc12 (stereo not drawn) | 98.7% (inactive)
C/C(=C\c1ccn(-c2ccc(N)cc2F)n1)[C@@H]1C[C@@H]2O[C@]2(C)CCC[C@H](C)[C@H](O)[C@@H](C)C(=O)C(C)(C)[C@@H](O)CC(=O)O1 | 8.6% (active)
O=[N+]([O-])c1c(Cl)cc(Cl)c([N+](=O)[O-])c1Cl | 15% (inactive)
COC(=O)[C@@H](C)C[C@H](Cc1cn(C)c2ccccc12)NC(=O)c1csc([C@@H](C[C@H](C(C)C)N(C)C(=O)[C@@H](NC(=O)[C@H]2CCCCN2C)C(C)C)OC(C)=O)n1 | 28.6% (inactive)
O=[N+]([O-])c1cc([N+](=O)[O-])c(Cl)c(Cl)c1Cl | -57.3% (active)
COC(=O)[C@@H](C)C[C@H](Cc1ccccc1)NC(=O)c1csc([C@@H](C[C@H](C(C)C)N(C)C(=O)[C@@H](NC(=O)[C@H]2CCCN2C)C2CC2)OC(C)=O)n1 | -9.22% (active)
